# PubChem BioAssay (EPA / NIEHS)
# Records with an inconclusive call do not appear. Calls of active or inactive are those of the source. Rule for the calls, unless noted: active = hit-call score of the fitted dose curve at least 0.9, where 1 is the maximum; inconclusive = response in the unintended direction; inactive = score below 0.9.
# Columns and labels:
# [1] = VALA_TUBHUV_Agonist_CellCount: Viability Assessment in the VALA Sciences human Umbilical Vein Endothelial Tubule Formation (TUBHUV) Agonism Assay (AID 2284309)
# Method in brief: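 Viability endpoint by fluorescent imaging of fixed nuclear/CD31-stained HUVEC–HDF co-cultures. Readout is cell count, fitted upward against 0.1% DMSO. Compound exposure was 72 h in 10 ng/ml VEGF, after 3-day co-culture priming.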
# [2] = VALA_TUBIPS_Agonist_TubuleLength: VALA Sciences human iPS-derived Endothelial Tubule Formation (TUBIPS) Agonism Assay (AID 2284311)
# Method in brief: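 Agonist-mode readout is the gain in imaged tubule length versus DMSO baseline. It was measured by fluorescence high-content imaging 72 h after dosing human iPSC-derived endothelial cells.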
# [3] = IUF_NPC2-5_cytotoxicity_120hr: Cytotoxicity Assessment at 120 hours in the Leibniz Research Institute for Environmental Medicine (IUF) Neural Progenitor Cell Migration and Differentiation Assay (NPC2-5) (AID 2284307);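 for AC50: LDH released into supernatant as membrane damage marker via resorufin fluorescence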
# Protocol: IUF_NPC2-5 is a cell-based, multiplexed assay that uses hNPC, a human primary neural progenitor cells, with measurements taken at 72 or 120 hours after chemical dosing in a 96-well plate. Human neural progenitor cells (hNPC) are generated from human fetal brain cortex at gestational week (GW) 16-19. In the neural progenitor cell migration and differentiation assay (NPC2-5), hNPCs grown as spheres are plated on an extracellular matrix and migrate and differentiate out of the sphere core. The processes radial glia migration, neuronal and oligodendrocyte migration as well as neuronal differentiation, neuronal morphology and oligodendrocyte differentiation are studied using automated phase contrast imaging and automated fluorescence imaging in combination with high content image analysis. In parallel, the cell viability is assessed using an alamar blue viability assay and the cytotoxicity using a lactate dehydrogenase dependent membrane integrity assay.IUF_NPC2-5_cytotoxicity_120hr is one of 12 assay components measured from the IUF_NPC2-5 assay. It is designed to measure cytotoxicity at 120hr due to loss of membrane integrity. LDH measurements are performed from medium supernatants of each well and are based on the reduction of resazurin to resorufin measured as fluorescence signal (relative fluorescence unit) in a multiplate reader. Data from the IUF_NPC2-5_cytotoxicity_120hr component was analyzed at the endpoint IUF_NPC2-5_cytotoxicity_120hr in the positive analysis fitting direction relative to the dynamic range and baseline of activity. Using a type of viability reporter, gain-of-signal activity can be used to understand cytotoxicity effects.
# Culture protocol: After the cell expansion period the cells are cultured for up to four weeks in which they are passaged every week as described in 3.6. Between one to three days after passaging spheres at a size of 0.3 mm are picked for the test method. For the assessment of neural progenitor cell migration and differentiation, the spheres are plated on poly-D-lysine/laminin coated 96-well flat bottom plates in differentiation medium (N2) to initiate migration and differentiation. Thereby one 0.3 mm big sphere is plated in the middle of a well. The differentiation medium consists of DMEM and Ham's F12 at a ratio of 3 to 1 supplemented with 1% N2 and 1% penicillin and streptomycin. Within 5 days NPCs radially migrate out of the sphere core and differentiate into radial glia cells (nestin positive), neurons (TUBB3 positive), oligodendrocytes (O4 positive) and astrocytes (GFAP positive). Cultivation during the test method is performed at 37C and 5% CO2 at a ph of 7.2-7.6.Exposure: 0.3 mm big hNPC are plated in the already prepared test conditions. Exposure starts at day 0 of differentiation and is continued over five days of differentiation until the experiment is terminated. Cells are fed with fresh medium at day 3 of differentiation. Therefore, half of the test condition solution (e.g. solvent control or compound dilution) is replaced by freshly prepared test condition solution.Test Method: Migration distance and cytotoxicity is determined after 72 hours based on brightfield images of each well. The assay is terminated by the assessment of cell viability and cytotoxicity as well as cell fixation after 120 h. Immunocytochemistry is performed for Hoechst positive nuclei, TUBB3 positive neurons and O4 positive oligodendrocytes. On the ICC images, migration after 120 hours, neuronal and oligodendrocyte number, neuronal morphology and neuron/oligodendrocyte specific migration is assessed. immunocytochemical staining (ICC) generates an image for each sphere. The plates are scanned using an automated high content imaging device and all nuclei and their positions are determined automatically based on their intensity and size. Images are imported to the Omnisphero software to run the image analysis that measures the following endpoints. […]
# [4] = IUF_NPC2-5_cell_number_120hr: Cell Number Assessment at 120 hours in the Leibniz Research Institute for Environmental Medicine (IUF) Neural Progenitor Cell Migration and Differentiation Assay (NPC2-5) (AID 2284308; active = hit-call score of the fitted dose curve at least 0.9, where 1 is the maximum; inactive = score below 0.9;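 note: count of Hoechst-stained nuclei in migration zone around plated human neural progenitor spheres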)
# Method in brief: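 Seven-point serial dilutions plus solvent control were applied to plated 0.3 mm hNPC spheres at differentiation start, with medium half-replaced at day 3. Nuclei positive for Hoechst in the migration zone were enumerated at 120 h.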
# [5] = IUF_NPC2-5_viability_120hr: Viability Assessment at 120 hours in the Leibniz Research Institute for Environmental Medicine (IUF) Neural Progenitor Cell Migration and Differentiation Assay (NPC2-5) (AID 2284312; active = hit-call score of the fitted dose curve at least 0.9, where 1 is the maximum; inactive = score below 0.9)
# Method in brief: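 Alamar blue resorufin fluorescence read after 5 days of differentiation, with compound present from day 0 and replenished at day 3. Primary hNPC spheres on laminin-coated plates, 37C; seven concentrations plus solvent control, fitted against DMSO.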
# [6] = VALA_TUBHUV_Antagonist_CellCount: Viability Assessment in the VALA Sciences human Umbilical Vein Endothelial Tubule Formation (TUBHUV) Antagonism Assay (AID 2284310)
# Method in brief: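 Read-out is imaged cell count after nuclear and CD31 staining, fitted against 0.1% DMSO vehicle. Compounds were added for 3 days, in 10 ng/ml VEGF assay medium, to HUVEC–HDF co-cultures pre-grown 3 days.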
# [7] = VALA_TUBIPS_Antagonist_TubuleLength: VALA Sciences human iPS-derived Endothelial Tubule Formation (TUBIPS) Antagonist Assay (AID 2284313)
# Method in brief: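 Tubule length was quantified by high-content imaging of CD31- and nuclear-stained cells, with 0.1% DMSO as neutral and 100 uM suramin as inhibition control. Compounds were applied for 3 days, in 10 ng/ml VEGF, to cultures pre-grown 3 days.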
# [8] = VALA_MIGHUV2_CellCount: Viability Assessment in the VALA Sciences human Umbilical Vein Endothelial Cell Migration (MIGHUV) Assay, Area of Scratch Wound after Recovery (AID 2284314)
# Method in brief: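 Viability read-out: Hoechst-stained nuclei counted by fluorescence imaging after a 24 h recovery period in fixed, scratched HUVEC plates. Compound was dosed within 30 min of scratching at six concentrations (triplicate); DMSO at 0.1 % served as baseline.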
# [9] = VALA_MIGHUV2_Bcatenin: VALA Sciences human Umbilical Vein Endothelial Cell Migration (MIGHUV) Assay, Nuclear Translocation of beta-Catenin after Recovery (AID 2284315)
# Method in brief: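 Nuclear beta-catenin imaged by immunofluorescence with Hoechst counterstain in fixed HUVEC, 24 h after scratch wounding and chemical addition. Six-point concentration-response in triplicate; activity scored as signal increase over 0.1% DMSO vehicle.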
# [10] = VALA_MIGHUV2_WoundArea: VALA Sciences human Umbilical Vein Endothelial Cell Migration (MIGHUV) Assay, Area of Scratch Wound after Recovery (AID 2284316)
# Method in brief: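 Wound-area endpoint read by fluorescence imaging of Hoechst-stained nuclei after a 24 h recovery period following scratch of HUVEC monolayers (9000 cells/well). Chemicals dosed within 30 min post-scratch, triplicate 6-point series, 0.1% DMSO vehicle; Cytochalasin D positive control.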
smiles,measurement,setting,value
Clc1ccc(Cl)c(Cl)c1,outcome,[1],inactive
same,outcome,[2],inactive
COP(=S)(OC)SCN1C(=O)c2ccccc2C1=O,outcome,[3],inactive
same,outcome,[4],inactive
same,outcome,[5],inactive
[O-][Cl+]O,outcome,[3],inactive
same,outcome,[4],inactive
same,outcome,[5],inactive
O=P(OCCCl)(OCCCl)OCCCl,outcome,[3],inactive
same,outcome,[4],inactive
same,outcome,[1],inactive
same,AC50,[6],88300 nM (active)
same,outcome,[2],inactive
same,outcome,[5],inactive
same,outcome,[7],inactive
same,outcome,[8],inactive
OCCOCCO,outcome,[3],inactive
same,outcome,[4],inactive
same,outcome,[5],inactive
Oc1ccc2ccc3cccc4ccc1c2c34,outcome,[1],inactive
same,outcome,[6],inactive
same,outcome,[7],inactive
CC(C)(C)C(O)(CCc1ccc(Cl)cc1)Cn1cncn1 (centres undefined),outcome,[3],inactive
same,outcome,[4],inactive
same,outcome,[5],inactive
CCCCOC(=O)c1ccccc1C(=O)OCc1ccccc1,outcome,[3],inactive
same,outcome,[4],inactive
same,outcome,[5],inactive
CC(C)COC(=O)c1ccccc1C(=O)OCC(C)C,outcome,[3],inactive
same,outcome,[4],inactive
same,outcome,[5],inactive
CNC(=O)Oc1cccc2c1OC(C)(C)C2,outcome,[3],inactive
same,outcome,[4],inactive
same,outcome,[5],inactive
COC(=O)Nc1nc2ccccc2[nH]1,AC50,[4],7820 nM (active)
same,AC50,[5],12500 nM (active)
CO[C@@H]1[C@H](OC(=O)NC(=O)CCl)CC[C@]2(CO2)[C@H]1[C@@]1(C)O[C@@H]1CC=C(C)C,outcome,[1],inactive
same,outcome,[6],inactive
same,outcome,[7],inactive
same,AC50,[9],1.29 nM (active)
same,outcome,[10],inactive
CCC[CH2][Sn]([Cl])([CH2]CCC)[CH2]CCC,AC50,[3],455 nM (active)
same,AC50,[4],310 nM (active)
same,AC50,[5],393 nM (active)
